Experiment [1] can be described thus: qHTS assay to identify small molecule agonists of the constitutive androstane receptor (CAR) signaling pathway - cell viability counter screen (AID 1224836). Further: nearly all actives have a fitted effect of over 45% in size. Further: potency means the concentration at half of the fitted maximal effect. Summed up: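 Using CellTiter-Fluor, viability of HepG2 cells harbouring hCAR and CYP2B6-2.2kb was measured following 23 h incubation with a 15-concentration compound series plus PK11195 (0.75 uM final).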
On the technique in general: In qHTS, concentration-response curves come from the screen itself.

A short description of experiment [2]: qHTS assay to identify small molecule antagonists of the constitutive androstane receptor (CAR) signaling pathway - cell viability counter screen (AID 1224837). Further: nearly all actives have a fitted effect of over 45% in size. Further: potency means the concentration at half of the fitted maximal effect. Summed up:
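Multiplexed cytotoxicity read-out for the CAR antagonist screen: double-stable HepG2-CYP2B6-hCAR cells co-treated with 50 nM CITCO (final) and compound over 15 concentrations, incubated 23 hr, then assessed by CellTiter-Fluor fluorescence.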

Experiment [3] concerns the target Nuclear receptor subfamily 1 group I member 3 (Homo sapiens) (UniProt Q14994). As to the kind of experiment: qHTS assay to identify small molecule antagonists of the constitutive androstane receptor (CAR) signaling pathway (AID 1224838). Further: nearly all actives have a fitted effect of over 40% in size. Further: potency means the concentration at half of the fitted maximal effect. Summed up: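 Compounds were titrated across 15 concentrations onto HepG2 cells double-stably expressing hCAR and a CYP2B6-2.2kb reporter, together with 50 nM CITCO (final). After 24 h at 37 C, luciferase activity was measured by luminescence.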

The target is the same in experiment [4]. As to the kind of experiment: qHTS assay to identify small molecule agonists of the constitutive androstane receptor (CAR) signaling pathway (AID 1224839). Further: nearly all actives have a fitted effect of over 15% in size. Further: potency means the concentration at half of the fitted maximal effect. Summed up: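 Double-stable HepG2 cells (hCAR, CYP2B6-2.2kb) seeded 4 h before compound addition. Exposure 24 h with 0.75 uM PK11195 final. Luciferase detected by ONE-Glo.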
The nature of experiment [5]: qHTS assay to identify small molecule antagonists of the estrogen related receptor signaling pathway with the pleiotropic PPARgamma coactivator (PGC) from Tox21 10K library - cell viability counter screen (AID 1224840; active means well fitted cell-killing curve with a large enough effect in the repeat runs, not every such curve was filed as active; further: nearly all actives have a fitted effect of over 40% in size; further: potency means the concentration at half of the fitted maximal effect). Summed up: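 Step one, plate 2,000 PGC/ERR cells per well; step two, incubate 6 h at 37 C/5% CO2; step three, pin-transfer compounds; step four, incubate 17.5 h; step five, add CellTiter-Fluor and read fluorescence after 30 min.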

Experiment [6] in a line: qHTS assay to identify small molecule agonists of the hypoxia (HIF-1) signaling pathway - cell viability counter screen (AID 1224844; calls by dose curve; further: nearly all actives have a fitted effect of over 50% in size; further: potency means the concentration at half of the fitted maximal effect). Summed up: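 Tox21 10K compounds were added to HRE-bla ME-180 cells (0.5% dialyzed FBS) and incubated 17 hrs at 37C; ATP-based CellTiter-Glo luminescence then reported cell viability in the same wells.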
Experiment [7] is described as follows: qHTS assay to identify small molecule agonists of the hypoxia (HIF-1) signaling pathway (AID 1224846; active means well fitted activation curve with a large enough effect in the signal ratio in the repeat runs, not every such curve was filed as active; the % refers to the signal ratio; further: potency means the concentration at half of the fitted maximal effect). Summed up:
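Steps: seed ME-180 HRE-bla cells (2,000/well, 0.5% dialyzed FBS); incubate 5 hrs at 37C; pin-transfer compounds or DMSO; incubate 17 hrs; add LiveBLAzer B/G substrate CCF4-AM; measure reporter activation by FRET.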

Experiment [8] in a line: qHTS RealTime-Glo MT Cell Viability Assay in HepG2 cells - 24 hour (AID 1224867). Further: nearly all actives have a fitted effect of over 50% in size. Further: potency means the concentration at half of the fitted maximal effect. Summed up:
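Luminescence read-out: viable HepG2 cells reduce a prosubstrate to a NanoLuc substrate, giving a signal proportional to live cell number. Reads taken at 0, 8, 16, 24, 32 and 40 h of compound exposure at 37 C.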

Experiment [9] in a line: qHTS RealTime-Glo MT Cell Viability Assay in HEK293 cells - 32 hour (AID 1224868). Further: nearly all actives have a fitted effect of over 50% in size. Further: potency means the concentration at half of the fitted maximal effect. Summed up: (§1)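 Nonlytic real-time viability readout: viable cells convert prosubstrate to NanoLuc substrate, giving luminescence proportional to live cell number. HEK293, 600 cells/well, compound added after 5 h, continuous culture at 37 C.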
Experiment [10] is described as follows: qHTS RealTime-Glo MT Cell Viability Assay in HepG2 cells - 40 hour (AID 1224870). Further: nearly all actives have a fitted effect of over 50% in size. Further: potency means the concentration at half of the fitted maximal effect. Summed up: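 Real-time viability: cells seeded at 600 per well together with NanoLuc and cell-permeant prosubstrate, compounds added after 5 h incubation. Luminescence tracked at 0, 8, 16, 24, 32 and 40 h of exposure.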
Experiment [11] in a line: A CellTox Green Cytotoxicity Assay to monitor cytotoxicity in HEK293 cells - 40 hour (AID 1224871). Further: nearly all actives have a fitted effect of over 45% in size. Further: potency means the concentration at half of the fitted maximal effect. Summed up:
(§2)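 Cytotoxicity was tracked continuously in HEK293 cells by a DNA-binding dye excluded from viable cells. Compounds were transferred in DMSO 5 h after seeding; fluorescence was recorded at intervals up to 40 h.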

The nature of experiment [12]: qHTS RealTime-Glo MT Cell Viability Assay in HEK293 cells - 16 hour (AID 1224872). Further: nearly all actives have a fitted effect of over 50% in size. Further: potency means the concentration at half of the fitted maximal effect. Summed up:
as §1

The target of experiment [13] is Thyrotropin receptor (Homo sapiens) (UniProt P16473). Kind of experiment: qHTS assay to identify small molecule agonists of the thyroid stimulating hormone receptor (TSHR) signaling pathway (AID 1224843; calls by dose curve; further: nearly all actives have a fitted effect of over 45% in size; further: potency means the concentration at half of the fitted maximal effect). Summed up:
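HEK293 cells stably bearing the thyrotropin receptor were plated at 800 cells/well and challenged with compound (30 min, RT). Accumulated cAMP was quantified via cAMP-d2 competing for cryptate-tagged antibody.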

Experiment [14] in a line: qHTS assay to identify small molecule agonists of H2AX - cell viability counter screen (AID 1224847; calls by dose curve; further: nearly all actives have a fitted effect of over 30% in size; further: potency means the concentration at half of the fitted maximal effect). Summed up:
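Quantitative HTS viability measurement: CHO-K1 wild-type cells in serum (10% FBS) medium, short 3 hr drug exposure at 37C with 0.76% DMSO, CellTiter-Glo luminescent detection.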

Experiment [15] can be described thus: A CellTox Green Cytotoxicity Assay to monitor cytotoxicity in HEK293 cells - 0 hour (AID 1224869). Further: nearly all actives have a fitted effect of over 50% in size. Summed up: as §2
Experiment [16] can be described thus: qHTS assay to identify small molecule agonists of the estrogen related receptor signaling pathway with the pleiotropic PPARgamma coactivator (PGC) from Tox21 10K library (AID 1224842). Further: nearly all actives have a fitted effect of over 15% in size. Further: potency means the concentration at half of the fitted maximal effect. Summed up: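 Luminescence from One-Glo (30 min, room temperature) measured after PGC/ERR cells had 18 h at 37 C with pinned compound (23 nL in DMSO). Cells had been seeded at 2,000 per well and pre-incubated 6 h.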

A short description of experiment [17]: qHTS assay to identify small molecule agonists of H2AX (AID 1224845; active means well fitted activation curve with a large enough effect in the signal ratio in the repeat runs, not every such curve was filed as active; the % refers to the signal ratio). Summed up: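 Phospho-H2AX Ser139 measured by HTRF (ex 320 nm; em 665 and 620 nm) after 24 hr antibody incubation. Compounds, 15 concentrations, 0.76% DMSO, were applied to CHO-K1 cells for 3hr at 37C before lysis.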
The nature of experiment [18]: qHTS assay to identify small molecule antagonists of the estrogen related receptor (ERR) signaling pathway from Tox21 library (AID 1224848). Further: nearly all actives have a fitted effect of over 50% in size. Further: potency means the concentration at half of the fitted maximal effect. Summed up: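 Reading was by luminescence 30 min after ONE-Glo addition. Before that, ERR cells at 2,000 per well had rested 6 h at 37 C/5% CO2 and then received pin-tooled compounds in DMSO for 18 h at 37 C.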
Experiment [19] in a line: qHTS assay to identify small molecule agonists of the estrogen related receptor (ERR) signaling pathway from Tox21 library (AID 1224849; calls by dose curve; further: nearly all actives have a fitted effect of over 15% in size). Conditions: ERR reporter cell line, ONE-Glo luciferase, 18 h; at 92.4 µM (top of the series) unless noted. Summed up: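 Agonist signal is luciferase luminescence from an ERR reporter cell line treated 18 h at 37 C with DMSO-dissolved compounds, read 30 min after ONE-Glo addition at room temperature.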

SMILES strings stand for the structures. Unmarked numbers belong to inactive results. Results filed as inconclusive are left out. Calls of active or inactive are those of the source. Unless noted, the call rests on the fitted dose curve; in most records, active means well fitted curve in the direction sought with a large enough effect in the repeat runs; inconclusive means weak or mixed curves; inactive means no such curve, though single readings can be large; an effect the other way counts as inactive or inconclusive.
On the % scale 0 is the no-effect control and ±100 the full control effect.

Chain of Nuclear receptor subfamily 1 group I member 3 (Homo sapiens) (Q14994 whole entry, looked up): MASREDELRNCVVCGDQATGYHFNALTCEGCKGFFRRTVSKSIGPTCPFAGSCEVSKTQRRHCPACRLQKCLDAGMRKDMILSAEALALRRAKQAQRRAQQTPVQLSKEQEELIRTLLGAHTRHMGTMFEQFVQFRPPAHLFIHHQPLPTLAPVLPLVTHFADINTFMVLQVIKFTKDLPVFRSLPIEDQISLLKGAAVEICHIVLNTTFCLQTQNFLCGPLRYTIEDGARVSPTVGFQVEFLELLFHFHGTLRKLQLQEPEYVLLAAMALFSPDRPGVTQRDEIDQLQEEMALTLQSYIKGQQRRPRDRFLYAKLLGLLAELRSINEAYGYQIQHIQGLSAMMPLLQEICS
Chain of Thyrotropin receptor (Homo sapiens) (P16473 whole entry, looked up): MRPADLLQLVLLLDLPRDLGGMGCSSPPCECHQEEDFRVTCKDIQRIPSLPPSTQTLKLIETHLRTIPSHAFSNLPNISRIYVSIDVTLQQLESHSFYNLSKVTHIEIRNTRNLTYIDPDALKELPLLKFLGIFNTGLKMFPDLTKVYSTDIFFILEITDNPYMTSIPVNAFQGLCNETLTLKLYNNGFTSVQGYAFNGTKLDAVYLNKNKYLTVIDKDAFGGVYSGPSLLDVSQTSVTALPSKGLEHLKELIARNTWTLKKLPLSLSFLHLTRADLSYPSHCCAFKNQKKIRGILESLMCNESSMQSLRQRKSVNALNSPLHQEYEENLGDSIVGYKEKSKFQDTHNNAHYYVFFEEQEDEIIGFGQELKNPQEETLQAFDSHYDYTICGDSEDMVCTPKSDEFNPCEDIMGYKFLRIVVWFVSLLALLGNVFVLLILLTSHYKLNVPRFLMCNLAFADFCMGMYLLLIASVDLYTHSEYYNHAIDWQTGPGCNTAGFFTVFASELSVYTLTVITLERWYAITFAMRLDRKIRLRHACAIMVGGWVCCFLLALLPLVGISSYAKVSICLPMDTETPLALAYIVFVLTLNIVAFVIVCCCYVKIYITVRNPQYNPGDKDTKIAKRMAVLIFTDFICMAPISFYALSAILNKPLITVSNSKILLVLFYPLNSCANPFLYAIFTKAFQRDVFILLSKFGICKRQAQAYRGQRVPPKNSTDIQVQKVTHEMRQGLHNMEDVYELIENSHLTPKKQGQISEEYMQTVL

Consider `CCN(CC)CCNC(=O)c1c(C)[nH]c(/C=C2\C(=O)Nc3ccc(F)cc32)c1C`, for which the Potency in [1] is 10.6 µM (active); in experiment [2], 10.6 µM (active); in [3], 10.6 µM (active); in experiment [5] it was 29.8 µM (active); in experiment [6], 9.52 µM (active); in experiment [8], 21.3 µM (active). The Potency in experiment [9] is 10.7 µM (active); in [10] it was 15.1 µM (active); in experiment [11], 23.9 µM (active); in [12], 10.7 µM (active). Moreover, the Potency result in [4] and in experiment [7] was “inactive” throughout.
Consider `Clc1ccc(C(Cn2ccnc2)OCc2ccc(Sc3ccccc3)cc2)c(Cl)c1` (configuration not stated), for which the Potency result in [1], in experiment [2], in experiment [3], in experiment [4], in experiment [5] and in experiment [13] was “inactive” throughout. Further, the Potency entry in [14], in experiment [8], in experiment [9], in experiment [15], in experiment [10] and in experiment [11] was “inactive” in each case. For the same compound, the Potency result in experiment [12] is “inactive”.
For `Cc1cccc(CN2CCN(C(c3ccccc3)c3ccc(Cl)cc3)CC2)c1` (configuration not stated), the Potency result in [1], in experiment [2], in [3], in experiment [4], in experiment [5] and in experiment [16] was “inactive” each time. Moreover, the Potency entry in experiment [17], in experiment [8], in experiment [15], in [10], in experiment [11] and in experiment [12] was “inactive” in each case. In addition, the Potency in [18] was 26.6 µM (active). In addition, the activity change, positive = activation in experiment [19] was -29.2% [at 42.5 µM].
For `[Cl][Bi]([Cl])([c]1ccccc1)([c]1ccccc1)[c]1ccccc1`, the Potency in experiment [1] was 21.6 µM (active); in experiment [2], 19.2 µM (active); in experiment [3], 12.1 µM (active); in experiment [5] it was 6.08 µM (active); in experiment [13], 2.16 µM (active); in experiment [6], 19.4 µM (active). In addition, the Potency in experiment [14] is 35.5 µM (active); in experiment [8], 6.88 µM (active); in experiment [9] it was 2.44 µM (active); in experiment [10] it was 7.71 µM (active); in experiment [11], 24.4 µM (active); in experiment [12], 4.87 µM (active). Besides, the Potency result in [4] and in [15] was “inactive” in each case.
As to `Clc1ccc2cc3ccccc3cc2c1`, the Potency result in experiment [1], in experiment [2], in experiment [3], in experiment [5], in experiment [6] and in experiment [14] was “inactive” in each case. Besides, the Potency result in [18], in experiment [8], in [15] and in experiment [11] was “inactive” in each case. Besides, the Potency in experiment [4] is 54.4 µM (active); in experiment [16], 68.5 µM (active); in experiment [7], 30.9 µM (active). Moreover, the activity change, positive = activation in [19] is 8.76%.
As for `OCCCCCCCCCCCCBr`, the Potency entry in experiment [1], in experiment [2], in [3], in experiment [17], in experiment [7] and in [8] was “inactive” throughout. Besides, the Potency entry in experiment [15], in [10] and in experiment [11] was “inactive” each time. In addition, the values for the Potency in experiment [6] and in experiment [14] were 44.3 µM (active) and 102 µM (active), respectively.
Regarding `CSc1ccc(C(=O)c2[nH]c(=O)[nH]c2C)cc1`, the Potency result in [1], in [2], in experiment [4], in experiment [5], in experiment [6] and in [17] was “inactive” throughout. The Potency entry in [14], in experiment [18], in experiment [8], in experiment [9], in experiment [15] and in experiment [10] was “inactive” each time. Moreover, the Potency entry in experiment [11] and in experiment [12] was “inactive” in each case.

(Values after PubChem BioAssay (Tox21).)
